Test results taken from PubChem BioAssay.
Records with an inconclusive call do not appear. Activity calls are given as the source filed them.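 The calls were made as follows, unless noted: active = normalized viability below 100% at a tested concentration; inactive = the rest.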

Assays:
[1] = growth inhibition of DIPG glioma cells, dose response, cell-based, SU-DIPG-XVII, MIPE5.0, CellTiter-Glo, qHTS (AID 1347060; cut-off not given, nearly all actives have AC50 up to about 26 µM;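 as to AC50: cells exposed to compound for 48 hours before viability readout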); conditions: SU-DIPG-XVII viability, CellTiter-Glo ATP luminescence
[2] = growth inhibition of DIPG glioma cells, dose response, cell-based, SU-DIPG-XIII, MIPE5.0, CellTiter-Glo, qHTS (AID 1347064; cut-off not given, nearly all actives have AC50 up to about 23 µM;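 as to AC50: cells exposed to compound for 48 hours before the viability read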); conditions: SU-DIPG-XIII viability, CellTiter-Glo ATP luminescence
[3] = viability loss in pontine glioma line – cell-based, SU-DIPG-XXV, MIPE5.0, CellTiter-Glo, qHTS, dose response (AID 1347065; cut-off not given, nearly all actives have AC50 up to about 26 µM;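 also: cells exposed to compound for 48 hours before ATP readout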); conditions: CellTiter-Glo ATP luminescence
[4] = JHH-DIPG-1 glioma cell viability, MIPE5.0 library, CellTiter-Glo luminescence, qHTS (AID 1347067; cut-off not given, nearly all actives have AC50 up to about 26 µM;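 also: cells exposed to compound for 48 hours before readout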); conditions: JHH-DIPG-1 glioma viability, CellTiter-Glo ATP luminescence
[5] = SU-DIPG-XXV glioma cell viability, MIPE5.0 library, qHTS (AID 1347068; cut-off not given, nearly all actives have IC50 up to about 30 µM;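 as to IC50: cells exposed to compound for 48 hours before viability readout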)
[6] = sensitizers of A549 cells to miR-34 induction, primary screen, imaging, A549 dox-inducible miR-34, nuclei and caspase counts (AID 1347080;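 active = compounds whose cell count with miR-34 switched on is under 0.7 times the count with it off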); conditions: A549 miR-34 inducible, Hoechst nuclei count, 48 h
[7] = survival rescue of mitochondrial mutant cells in low glucose, primary screen, MELAS cybrids, Rieske KO mouse fibroblasts, CellTiter-Glo (AID 1508586;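 active = mean z-score across replicates of 1.96 or higher in either the MELAS or the Rieske mutant cell line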;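 also: z relative to plate mean and SD of compound and empty wells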)
[8] = ovarian cancer cell viability with rucaparib, profiling panel, oncology-focused library, rucaparib conditional (AID 1508598); conditions: patient-derived ovarian cancer cells, CellTiter-Glo viability, 144 h, stronger effect = lower value
[9] = stronger effect = lower value, cell number ratio, induced over uninduced
[10] = measured here: relative caspase fold change +Dox/-Dox
[11] = measured here: total cells with miR-34 induction, stronger effect = lower value
[12] = measured here: total cells without miR-34 induction
[13] = MELAS cybrid survival, CellTiter-Glo 48 h, stronger effect = higher value
[14] = Rieske KO mouse fibroblast survival, CellTiter-Glo 72 h

CCN1CCN(Cc2ccc(Nc3ncc(F)c(-c4cc(F)c5nc(C)n(C(C)C)c5c4)n3)nc2)CC1
inactive: fold change [6, 9] 0.908
-5.11: z-score [7, 14]
2920: cell count [6, 12]
2650: cell count [6, 11]
active: AC50 [1] 5.9 µM | AC50 [2] 7.42 µM | AC50 [3] 6.61 µM | AC50 [4] 8.33 µM | IC50 [5] 23.5 µM | z-score [7, 13] 5.9
0.558: fold change [6, 10]

COc1nc(N)nc2c1ncn2C1OC(CO)C(O)C1O (centres undefined)
6660: cell count [6, 11]
-0.253: z-score [7, 14]
0.879: fold change [6, 10]
inactive: outcome [1] | outcome [2] | outcome [3] | outcome [4] | outcome [5] | fold change [6, 9] 0.895 | z-score [7, 13] -0.422
7440: cell count [6, 12]

Cc1nnc(C(C)C)n1C1CC2CCC(C1)N2CC[C@H](NC(=O)C1CCC(F)(F)CC1)c1ccccc1 (some centres undefined)
active: viability ([8]; at 0.000305 µM, OCI-P5x cells, with rucaparib 20 µM, 100% = cells with rucaparib alone) 85.1% | viability ([8]; at 0.000305 µM, OCI-P5x cells, without rucaparib) 83.1% | viability ([8]; at 0.00122 µM, OCI-C5x cells, without rucaparib) 98.5% | viability ([8]; at 0.00122 µM, OCI-P5x cells, with rucaparib 20 µM, 100% = cells with rucaparib alone) 86.3% | viability ([8]; at 0.00122 µM, OCI-P5x cells, without rucaparib) 79.3% | viability ([8]; at 0.00488 µM, OCI-P5x cells, with rucaparib 20 µM, 100% = cells with rucaparib alone) 86.7% | viability ([8]; at 0.00488 µM, OCI-P5x cells, without rucaparib) 91.1% | viability ([8]; at 0.0195 µM, OCI-P5x cells, with rucaparib 20 µM, 100% = cells with rucaparib alone) 90.9% | viability ([8]; at 0.0195 µM, OCI-P5x cells, without rucaparib) 90.2% | viability ([8]; at 0.0781 µM, OCI-P5x cells, with rucaparib 20 µM, 100% = cells with rucaparib alone) 96% | viability ([8]; at 0.0781 µM, OCI-P5x cells, without rucaparib) 94% | viability ([8]; at 0.313 µM, OCI-C5x cells, without rucaparib) 99.8% | viability ([8]; at 0.313 µM, OCI-P5x cells, with rucaparib 20 µM, 100% = cells with rucaparib alone) 95.9% | viability ([8]; at 0.313 µM, OCI-P5x cells, without rucaparib) 94.1% | viability ([8]; at 1.25 µM, OCI-P5x cells, with rucaparib 20 µM, 100% = cells with rucaparib alone) 98.8% | viability ([8]; at 1.25 µM, OCI-P5x cells, without rucaparib) 93.2% | viability ([8]; at 5 µM, OCI-P5x cells, with rucaparib 20 µM, 100% = cells with rucaparib alone) 96.7% | viability ([8]; at 5 µM, OCI-P5x cells, without rucaparib) 95.4%
inactive: outcome [1] | outcome [2] | outcome [3] | outcome [4] | outcome [5] | viability ([8]; at 0.000305 µM, OCI-C5x cells, with rucaparib 10 µM, 100% = cells with rucaparib alone) 106% | viability ([8]; at 0.000305 µM, OCI-C5x cells, without rucaparib) 101% | viability ([8]; at 0.00122 µM, OCI-C5x cells, with rucaparib 10 µM, 100% = cells with rucaparib alone) 107% | viability ([8]; at 0.00488 µM, OCI-C5x cells, with rucaparib 10 µM, 100% = cells with rucaparib alone) 105% | viability ([8]; at 0.00488 µM, OCI-C5x cells, without rucaparib) 107% | viability ([8]; at 0.0195 µM, OCI-C5x cells, with rucaparib 10 µM, 100% = cells with rucaparib alone) 113% | viability ([8]; at 0.0195 µM, OCI-C5x cells, without rucaparib) 107% | viability ([8]; at 0.0781 µM, OCI-C5x cells, with rucaparib 10 µM, 100% = cells with rucaparib alone) 117% | viability ([8]; at 0.0781 µM, OCI-C5x cells, without rucaparib) 107% | viability ([8]; at 0.313 µM, OCI-C5x cells, with rucaparib 10 µM, 100% = cells with rucaparib alone) 111% | viability ([8]; at 1.25 µM, OCI-C5x cells, with rucaparib 10 µM, 100% = cells with rucaparib alone) 118% | viability ([8]; at 1.25 µM, OCI-C5x cells, without rucaparib) 108% | viability ([8]; at 5 µM, OCI-C5x cells, with rucaparib 10 µM, 100% = cells with rucaparib alone) 108% | viability ([8]; at 5 µM, OCI-C5x cells, without rucaparib) 112%
